# Test results reported in the supplement of paper PMC10933113.
# Structures can show the parent of a compound that is named as a salt. ± gives the uncertainty stated by the source.
# Tested on: THP-1
# Assay: CD86 surface expression induction over DMSO control (% over DMSO); higher = stronger dendritic cell activation
# Conditions: exposure time: 24 h
# Experimental: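 hCLAT-like CD54 and CD86 surface expression on THP1 cells after 24 h exposure at a single concentration (highest non-cytotoxic concentration, or 100-200 µM if not cytotoxic). Flow cytometry (iQue) was run on 5,000 live cells.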
row,Structure (SMILES),CD86 surface expression induction
1,c1cc(OCC2CO2)cc(OCC2CO2)c1 (stereo not given) [Diglycidyl resorcinol ether (DGRE)] (10 µM),-10.6 ± 5
2,N#CCC#N [Propanedinitrile] (199 µM),-2.3 ± 0.49
3,O=C(CCl)c1ccccc1 [2-Chloroacetophenone] (100 µM),8.54 ± 19
4,c1ccc2sc(SNC3CCCCC3)nc2c1 [N-Cyclohexyl-2-benzothiazolesulfenamide] (100 µM),8.63 ± 9.4
5,Nc1ccc(-c2ccccc2)cc1 [4-Biphenylamine hydrochloride] (100 µM),-3.55 ± 5.8
6,"COc1ccc2[nH]cc(CCN(C(C)C)C(C)C)c2c1 [5-Methoxy-N,N-diisopropyltryptamine hydrochloride] (224.7 µM)",-4.94 ± 3.2
7,"O=[N+]([O-])c1cc(C(F)(F)F)c(Cl)c([N+](=O)[O-])c1Cl [2,4-Dichloro-1,3-dinitro-5-(trifluoromethyl)benzene] (10 µM)",34.2 ± 15
8,[OH-].c1cc[c]([Sn+]([c]2ccccc2)[c]2ccccc2)cc1 [Triphenyltin hydroxide] (10 µM),77.3 ± 9.9
9,CN(C)S(=O)(=O)N(SC(F)(Cl)Cl)c1ccccc1 [Dichlofluanid] (10 µM),88.09 ± 0.57
10,COP(=S)(OC)Oc1ccc(SC)c(C)c1 [Fenthion] (100 µM),-4.96 ± 3.4
11,"CN(C)c1ccc(N(C)C)cc1 [*N,N,N',N'-Tetramethyl-p-phenylenediamine] (200 µM)",52.4 ± 59
12,"c1ccc(Nc2ccc(Nc3ccccc3)cc2)cc1 [N,N'-Diphenyl-p-phenylenediamine] (200 µM)",-11.2 ± 8.1
13,O=C(O)c1ccc(=O)[nH]c1 [6-Hydroxynicotinic acid] (100 µM),-4.7 ± 6.2
14,OC[P+](CO)(CO)CO [Tetrakis(hydroxymethyl)phosphonium SO4] (100 µM),6.79 ± 11
15,CCC(C)(CC)c1cc(NC(=O)c2c(OC)cccc2OC)on1 [Isoxaben] (200 µM),0.63 ± 1.4
16,O=C1C(Cl)=C(Cl)C(=O)C(Cl)=C1Cl [Chloranil] (100 µM),16.6 ± 9.4
17,CCNc1nc(NC(C)(C)C)nc(SC)n1 [Terbutryn] (100 µM),0.6 ± 2.4
18,CC(C)Nc1ccc(Nc2ccccc2)cc1 [N-Isopropyl-N'-phenyl-p-phenylenediamine] (10 µM),91.4 ± 6.8
19,C=C1C[C@@H]2[C@H](CC[C@]3(C)C(=O)CC[C@@H]23)[C@@]2(C)C=CC(=O)C=C12 [Exemestane] (100 µM),12.3 ± 25
20,CCOP(=S)(OCC)Oc1cnc2ccccc2n1 [Quinalphos] (200 µM),-2.83 ± 2.4

row,Structure (SMILES),CD86 surface expression induction
1,OCc1ccco1 [Furfuryl alcohol] (201 µM),5.82 ± 11
2,"Nc1ccc([N+](=O)[O-])cc1N [4-Nitro-1,2-phenylenediamine] (100 µM)",-1.29 ± 1.9
3,O=C1OC(CCN2CCCCC2)OC1(c1ccccc1)c1ccccc1 (stereo not given) [Pipoxolan hydrochloride] (100 µM),98.2 ± 160
4,"CN(C)c1ccc(N)cc1 [N,N-Dimethyl-p-phenylenediamine] (100 µM)",44.5 ± 46
5,"CC(C)CC(C)Nc1ccc(Nc2ccccc2)cc1 (stereo not given) [N-(1,3-Dimethylbutyl)-N'-phenyl-p-phenylenediamine] (10 µM)",59.8 ± 11
6,CC(C)OC(=S)S [Proxan-sodium] (10 µM),-16.7 ± 6.5
7,ClC1=C(Cl)C(Cl)(Cl)C(Cl)=C1Cl [Hexachlorocyclopentadiene] (200 µM),99.2 ± 97
8,S=C=NCc1ccccc1 (10 µM),64.3 ± 6.8
9,CCOC(=O)NC(=S)Nc1ccccc1NC(=S)NC(=O)OCC [Thiophanate] (100 µM),10.2 ± 18
10,CCCOC/C(=N\c1ccc(Cl)cc1C(F)(F)F)n1ccnc1 [Triflumizole] (10 µM),-11.1 ± 7.1
11,CS/C(C)=N\OC(=O)N(C)SN(C)C(=O)O/N=C(\C)SC [Thiodicarb] (10 µM),-14.6 ± 7.8
12,Nc1cc(Cl)ccc1O [2-Amino-4-chlorophenol] (200 µM),41.9 ± 31
13,[CH3][Hg][Cl] [Methyl mercuric (II) chloride] (10 µM),86 ± 7.1
14,CN1C[C@H](C(=O)N[C@]2(C)O[C@@]3(O)[C@@H]4CCCN4C(=O)[C@H](Cc4ccccc4)N3C2=O)C=C2c3cccc4[nH]cc(c34)C[C@H]21 [Ergotamine D-tartrate*] (79 µM),63 ± 77
15,COP(=O)(OC)OC(Br)C(Cl)(Cl)Br (stereo not given) [Naled] (100 µM),30.5 ± 5.4
16,"Cc1ccc(N=C=O)cc1N=C=O [Toluene-2,4-diisocyanate] (100 µM)",3.76 ± 8.7
17,"Nc1ccc(Cl)cc1N [4-Chloro-1,2-diaminobenzene*] (200 µM)",71.3 ± 120
18,C[C@@H]1O[C@@H](O[C@H]2C[C@@H](O)[C@]3(CO)[C@H]4[C@H](O)C[C@]5(C)[C@@H](C6=CC(=O)OC6)CC[C@]5(O)[C@@H]4CC[C@]3(O)C2)[C@H](O)[C@H](O)[C@H]1O [Ouabain] (10 µM),51.7 ± 16
19,"CCCCNC(=O)OCC#CI [Carbamic acid, butyl-, 3-iodo-2-propynyl ester] (10 µM)",-9.06 ± 2.4
20,NNC(N)=S [Thiosemicarbazide] (10 µM),-15.6 ± 6.4
